# Screening data deposited in PubChem by National Center for Advancing Translational Sciences (NCATS).
# Sampled rows, rich in hits. Any-hit rate of the full collection: about 2.8%.
# Pol kappa inh = qHTS for Inhibitors of Polymerase Kappa; DNA polymerase kappa (Homo sapiens), Q9UBT6; purified Pol kappa, fluorescent DNA synthesis assay, 10 min; Potency, µM (titrated, usually from 107 µM), for inactives: at the top dose activity, negative = inhibition, hits mostly inhibitors; 0.53% of 400,000 active; note: potency is the fitted concentration of half-maximal effect; % is set by controls: 0 for no effect and ±100 for the full control effect
#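 10 nM Pol kappa preincubated 15 min at room temperature with compounds, then reaction started with substrate at 50 nM final. Fluorescence read kinetically at 0 and 10 min; buffer-only wells served as negative control.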
# Pol beta inh-1 = qHTS Assay for Inhibitors of DNA Polymerase Beta | 1.3% of 340,000 active | AID 485314, 2010 | Potency, µM (doses to about 114 µM), for inactives: top-dose activity change, negative = inhibition, most hits filed as inhibitors | P06746 | Pol beta primer extension/strand displacement, fluorescence kinetic; note: potency is the fitted concentration of half-maximal effect; % is set by controls: 0 for no effect and ±100 for the full control effect
#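 Homogeneous kinetic assay of primer extension and strand displacement by 10 nM Pol beta, preincubated 15 min at room temperature with compound before 50 nM substrate (final) was added. Read at 0 and 10 min; four-parameter Hill fit.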
# WRN inhibitor = qHTS for Inhibitors of WRN Helicase; WRN helicase unwinding, fluorescent forked duplex, kinetic; Potency, µM (titrated, usually from 114 µM), inactives show top-dose activity change, negative = inhibition, actives largely listed as inhibitors; 0.46% of 360,000 active; note: potency is the fitted concentration of half-maximal effect; % is set by controls: 0 for no effect and ±100 for the full control effect; nearly all actives have a fitted effect of over 55% in size
#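 WRN at 20 nM final was preincubated with compound for 15 min at room temperature; reaction started with 100 nM forked duplex oligonucleotide carrying fluorophore and quencher plus 2 mM ATP (final). Unwinding followed kinetically by red fluorescence (ex 525/em 598 nm).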
# PI5P4K alpha inh = qHTS for Inhibitors of phosphatidylinositol 5-phosphate 4-kinase (PI5P4K) | AID 652105, 2013 | Phosphatidylinositol 5-phosphate 4-kinase type-2 alpha (Homo sapiens), P48426 | PI5P4Kalpha enzyme, ADP-Glo luminescence, 60 min; hits give low values | max response, % | 1.2% of 330,000 active; active = max response of -50% or lower; inconclusive = between -30% and -50%; inactive = -30% or higher; note: value at the top dose of about 77 µM; % is set by controls: 0 for no effect and ±100 for the full control effect
#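 Luminescence from ADP-Glo served as readout of PI5P4Kalpha activity in a qHTS format. Reaction: enzyme, substrate, compound, ATP at 5 microM final, 60 min at RT.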
# Pol iota inh = qHTS for Inhibitors of Polymerase Iota; 1% of 390,000 active; DNA polymerase iota (Homo sapiens), Q9UNA4; AID 588590, 2011; Pol iota fluorescent replication assay, 10 min; Potency, µM (highest dose often 115 µM), for the others: at the top dose activity, negative = inhibition, most hits filed as inhibitors; note: potency is the fitted concentration of half-maximal effect
#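 Pol iota at 10 nM preincubated 15 min with compounds at room temperature; reaction started with fluorescent substrate, 50 nM final. Fluorescence read kinetically at 0 and 10 min; buffer-only wells as negative control.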
# Pol eta inh-1 = qHTS for Inhibitors of Polymerase Eta; DNA polymerase eta (Homo sapiens), Q9Y253; recombinant Pol eta, fluorescent DNA replication assay; Potency, µM (series often up to 114 µM), for inactives: at the top dose activity change, negative = inhibition, actives largely listed as inhibitors; 1.2% of 390,000 active; AID 588591, 2011; note: potency is the fitted concentration of half-maximal effect; % is set by controls: 0 for no effect and ±100 for the full control effect
# Target sequence (Q9Y253 whole entry, looked up): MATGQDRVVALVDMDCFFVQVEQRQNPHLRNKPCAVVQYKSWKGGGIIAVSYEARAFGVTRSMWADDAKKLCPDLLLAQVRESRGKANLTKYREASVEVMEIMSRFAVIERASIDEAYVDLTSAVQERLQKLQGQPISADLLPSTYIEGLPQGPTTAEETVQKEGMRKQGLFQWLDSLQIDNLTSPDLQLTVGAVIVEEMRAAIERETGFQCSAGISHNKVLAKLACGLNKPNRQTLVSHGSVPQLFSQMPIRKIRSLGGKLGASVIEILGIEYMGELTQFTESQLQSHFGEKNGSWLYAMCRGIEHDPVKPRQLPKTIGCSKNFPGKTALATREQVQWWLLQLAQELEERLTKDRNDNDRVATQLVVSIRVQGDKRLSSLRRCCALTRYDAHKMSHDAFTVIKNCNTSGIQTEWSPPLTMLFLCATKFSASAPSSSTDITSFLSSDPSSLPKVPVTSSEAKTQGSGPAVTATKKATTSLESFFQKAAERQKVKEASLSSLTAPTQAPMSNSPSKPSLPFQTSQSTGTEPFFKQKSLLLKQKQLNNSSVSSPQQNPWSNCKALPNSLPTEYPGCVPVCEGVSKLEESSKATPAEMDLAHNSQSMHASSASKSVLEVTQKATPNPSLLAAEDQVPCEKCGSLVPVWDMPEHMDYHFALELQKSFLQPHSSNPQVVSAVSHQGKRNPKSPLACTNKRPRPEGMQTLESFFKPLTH
#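 Pol eta at 10 nM preincubated with compounds 15 min at room temperature; reaction started with fluorescent substrate (50 nM final) and read kinetically at 0 and 10 min.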
# Pol beta inh-2 = Inhibitors of DNA Polymerase Beta: Hit validation. shares compounds with Pol beta inh-1. Pol beta primer extension/strand displacement, fluorescence kinetic. Potency, µM, usual class: inhibitors. 87% of 250 active; calls by dose curve; note: potency is the fitted concentration of half-maximal effect
# Klenow counter = Inhibitors of DNA Polymerase Beta: Hit Validation in Klenow Fragment Assay | Klenow exo- polymerase counter-screen, fluorescent DNA substrate | activity change, negative = inhibition, % at 57.1 µM | 250 tested, under 10 active | AID 540300, 2011 | shares compounds with Pol beta inh-1
# HIV RT counter = Inhibitors of DNA Polymerase Beta: Hit Validation in HIV-RT Assay | activity % (negative = inhibition, positive = activation), % at 57.1 µM | shares compounds with Pol beta inh-1 | 250 tested, under 10 active | HIV-1 RT polymerase activity, counter-screen
# Pol iota confirm = qHTS for Inhibitors of Polymerase Iota: Confirmatory Assay for Cherry-picked Compounds; Potency, µM, actives largely listed as inhibitors; shares compounds with Pol kappa inh; 77% of 1,500 active; Pol iota primer extension, TAMRA/BHQ fluorescence; note: potency is the fitted concentration of half-maximal effect
# Pol eta inh-2 = qHTS for Inhibitors of Polymerase Eta: Confirmatory Assay for Cherry-picked Compounds; shares compounds with Pol eta inh-1; Pol eta primer extension, TAMRA/BHQ fluorescence, 10 min; Potency, µM, usual class: inhibitors; 64% of 2,600 active; AID 720502, 2013; note: potency is the fitted concentration of half-maximal effect
# Starred values were filed as active, the others as inactive; u = inconclusive; x = not tested or not shown; [ ] = dose if it differs, or a comment. Unless noted, calls come from the whole dose curve; as a rule, active = well fitted curve in the direction sought with a large enough effect; inconclusive = small, poorly fitted or top-dose-only effect, or another doubt; inactive = no such curve, though single readings can be large; an effect the other way counts as inactive or inconclusive.
SMILES,Pol kappa inh,Pol beta inh-1,WRN inhibitor,PI5P4K alpha inh,Pol iota inh,Pol eta inh-1,others
COc1ccccc1N1C(=O)NC(=O)/C(=C/c2ccc([N+](=O)[O-])s2)C1=O,40µM*,u,35µM*,-63*,u,18µM*,Pol eta inh-2=38*
Cc1cc(/C=C2\C(=O)NC(=O)N(Cc3ccco3)C2=O)c(C)n1-c1ccc(O)cc1,40µM*,11µM*,u,-83*,u,20µM*,Pol eta inh-2=u
COC(=O)c1ccccc1N=Cc1c(O)[nH]c(=O)[nH]c1=O,6%,2%,7%,3,-22%,-16%,
Cc1cccc(OCCn2cccc2/C=C2/C(=O)NC(=O)N(Cc3ccco3)C2=O)c1,28µM*,32µM*,u,-57*,8.9µM*,22µM*,Pol eta inh-2=76*
Cc1ccc(CNC(=O)CCNC(=O)c2ccc([N+](=O)[O-])cc2)cc1,-1%,x,-8%,-3,54%,-5%,
COP(=O)(OC)C(Nc1ccc([N+](=O)[O-])cc1)c1ccccc1 (configuration not stated),-2%,20%,-12%,-3,127%,1%,
N[C@]1(C(=O)O)CC[C@@H](C(=O)O)C1 (racemic),-3%[19.4 µM],x,x,x,x,x,
CC[C@H](C)[C@H](NC(=O)[C@H](CO)NC(=O)[C@H](CC(N)=O)NC(=O)[C@H](CC(C)C)NC(=O)[C@H](Cc1ccc(O)cc1)NC(=O)[C@H](CCCCN)NC(=O)[C@H](CCCCN)NC(=O)[C@@H](NC(=O)[C@H](C)NC(=O)[C@H](CCSC)NC(=O)[C@H](CCC(N)=O)NC(=O)[C@H](CCCCN)NC(=O)[C@H](CCCNC(=N)N)NC(=O)[C@H](CC(C)C)NC(=O)[C@H](CCCNC(=N)N)NC(=O)[C@@H](NC(=O)[C@H](Cc1ccc(O)cc1)NC(=O)[C@H](CC(N)=O)NC(=O)[C@H](CC(=O)O)NC(=O)[C@@H](NC(=O)[C@H](Cc1ccccc1)NC(=O)[C@@H](NC(=O)[C@H](C)NC(=O)[C@H](CC(=O)O)NC(=O)[C@H](CO)NC(=O)[C@@H](N)Cc1cnc[nH]1)C(C)C)[C@@H](C)O)[C@@H](C)O)C(C)C)C(=O)N[C@@H](CC(C)C)C(=O)N[C@@H](CC(N)=O)C(N)=O,18%[60.1 µM],x,x,x,x,x,
O=C1NC(=O)N(CCC2=CCCCC2)C(=O)/C1=C\c1cccs1,-29%,u,u,u,40µM*,20µM*,Pol eta inh-2=u
N#CC(=Cc1ccc(O)c(O)c1)C(N)=S,x,2.8µM*,x,x,6.3µM*,3.2µM*,
O=C(NC1CCCCC1)c1cn(CCN2CCOCC2)c2cc(Cl)ccc2c1=O,3%[60.1 µM],x,x,x,x,x,
CC(CCC(=O)O)C1CCC2C3CC[C@H]4CC(O)CC[C@@]4(C)C3CC[C@@]12C (some centres not stated),-10%[60.1 µM],x,x,x,x,x,
CCOc1cc(/C=C2\C(=O)NC(=O)N(CCc3ccc(F)cc3)C2=O)ccc1O,-9%,0%,-11%,-58*,u,-9%,
CCN(CC)c1ccc(/C=C2/C(=O)NC(=O)N(Cc3ccco3)C2=O)cc1,50µM*,-27%,56µM*,-73*,22µM*,10µM*,Pol eta inh-2=u
N#CC(C#N)=Cc1ccc(C=C(C#N)C#N)cc1,-37%,u,u,-21,u,45µM*,Pol eta inh-2=u
CCC(=O)Nc1cc(C(=O)O)ccc1S(=O)(=O)c1ccc(C)cc1,u,10µM*,u,-6,u,5.6µM*,Pol beta inh-2=28*;Klenow counter=-26;HIV RT counter=-14;Pol iota confirm=60*;Pol eta inh-2=19*
CC1=NNC(=O)C1Cc1ccc(F)cc1 (configuration not stated),-6%,-4%,-3%,2,152%,-14%,
O=c1[nH]c(=O)n(-c2ccccc2F)c(O)c1/C=C1\C=Nc2ccccc21,0%,2%,-23%,-28,u,-8%,
CCN1CC2(OC(=O)c3ccccc3NC(C)=O)CCC(OC)[C@]34C1[C@H](CC23)[C@@]1(O)C[C@H](OC)[C@H]2CC4C1(O)[C@H]2OC (some centres not stated),15%[60.1 µM],x,x,x,x,x,
C=C/C(=C/C(=O)C[C@H](C)C[C@@H](C)CC[C@H](O)[C@H](C)C(=O)C[C@@H](O)[C@H](C)[C@@H](C)OC(=O)C[C@@H](O)C1=C(C)C(=O)OC1=O)CC,4.7µM*,x,x,x,x,x,
Cc1cc(/C=C2\C(=O)NC(=O)N(c3cccc(F)c3)C2=O)c(C)n1-c1cc(C(=O)O)cc(C(=O)O)c1,50µM*,22µM*,u,-81*,16µM*,10µM*,Pol iota confirm=u;Pol eta inh-2=21*
Cc1ccc(N2C(=O)NC(=O)/C(=C\c3cc(C)n(-c4sc5c(c4C#N)CCCC5)c3C)C2=O)cc1,-37%,u,50µM*,u,u,20µM*,Pol iota confirm=67*;Pol eta inh-2=19*
